# Most compounds without a hit are left out; they make up all but 7.5% or so of the library.
# KinaseGlo FLuc: blocks Kinase-Glo luciferase, a counter-screen artifact; actives 0.28% (n = 200,000); AID 1379; Kinase-Glo luciferase, ATP luminescence, 8 min; Potency, µM (highest dose often 38.3 µM), without a hit: at the top dose activity change, negative = inhibition, actives largely listed as inhibitors; also: % is scaled to controls: 0 for no effect and ±100 for the full control effect; nearly all actives have a fitted effect of over 60% in size
#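 Recombinant Kinase-Glo luciferase, 10 uM ATP (linear range), luciferin; imidazole pH 7.2 / KCl / MgCl2 / Tween / BSA buffer; 8 min RT; luminescence.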
# FLuc modulator: inhibits or activates purified firefly luciferase, miR-21 counter-screen | P08659 | purified FLuc, Km substrates, luminescence inhibition | Potency, µM (top dose mostly 57.5 µM), for inactives: at the top dose activity change, negative = inhibition, most hits filed as inhibitors | actives 6.9% (n = 360,000);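 also: plate controls were vehicle for no effect and reference inhibitor for full effect; nearly all actives have a fitted effect of over 55% in size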
# Target sequence (P08659 whole entry, looked up): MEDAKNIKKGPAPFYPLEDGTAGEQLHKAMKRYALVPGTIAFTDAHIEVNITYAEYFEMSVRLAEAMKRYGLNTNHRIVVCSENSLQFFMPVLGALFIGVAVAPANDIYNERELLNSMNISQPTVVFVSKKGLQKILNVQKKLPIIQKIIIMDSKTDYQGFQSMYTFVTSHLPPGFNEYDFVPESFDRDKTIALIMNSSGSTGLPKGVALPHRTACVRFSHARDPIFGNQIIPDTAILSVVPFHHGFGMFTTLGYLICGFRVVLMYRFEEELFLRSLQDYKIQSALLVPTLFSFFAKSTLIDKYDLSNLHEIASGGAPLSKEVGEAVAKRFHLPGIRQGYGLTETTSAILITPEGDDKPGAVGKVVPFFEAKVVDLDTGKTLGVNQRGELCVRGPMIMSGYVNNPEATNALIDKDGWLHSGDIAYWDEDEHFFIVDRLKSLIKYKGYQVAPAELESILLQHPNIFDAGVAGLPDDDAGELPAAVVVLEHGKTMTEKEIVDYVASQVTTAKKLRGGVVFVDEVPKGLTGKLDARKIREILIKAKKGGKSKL
#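 Purified P. pyralis luciferase, 10 nM final, with Km-level 10 uM D-luciferin and 10 uM ATP in 50 mM Tris acetate pH 7.5, 10 mM Mg acetate, 0.01% Tween-20, 0.05% BSA; 6-point qHTS titration about 60 µM downward; luminescence read.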
# NPC1 promoter act: activates the NPC1 promoter; Huh7 NPC1 promoter luciferase reporter, 24 h; Potency, µM (titrated, usually from 9.22 µM), inactives show at the top dose activation, usual class: activators; actives 2.4% (n = 320,000); also: % of control where 0% means no effect; nearly all actives have a fitted effect of over 60% in size
#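 Stably transfected Huh7 (NPC1 promoter→luciferase), 1500 cells/well in Opti-MEM + 10% FBS, 2 h settle, then compound 24 h at 37 °C. Luminescence after 10 min with Amplite reagent.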
# SMN2 splice enh: enhancers of SMN2 splice variant expression; actives 2.8% (n = 210,000); AID 1458; Potency, µM (top dose mostly 46.1 µM), for the others: top-dose activity change, positive = activation, hits mostly activators; HEK293 SMN2-luciferase splicing reporter, luminescence, 30-36 h; also: % of control where 0% means no effect; nearly all actives have a fitted effect of over 55% in size
#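 HEK293 cells carry an SMN2 minigene-luciferase reporter in which exon 7 inclusion puts luciferase in frame. Cells were seeded at 2000 cells/well, attached for 10-12 hours, then exposed to compounds for 30-36 hours at 37C before ONE-Glo luminescence.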
# ELG1 genotoxic: inducers of genotoxicity in HEK293T ELG1-luciferase cells | HEK293T ELG1-luciferase reporter, luminescence, 16 h | actives 1.3% (n = 330,000) | Potency, µM (doses to about 46 µM), for the others: top-dose activity change, positive = activation, actives largely listed as activators; also: % of control where 0% means no effect; nearly all actives have a fitted effect of over 60% in size
#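 Step 1: seed 2,000 HEK293T ELG1-luciferase cells per well. Step 2: add compound or DMSO, incubate 16 hr at 37 °C. Step 3: ONE-Glo, 30 min at room temperature, read luminescence.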
# Rab9 promoter act: activators of Rab9 promoter. Huh7 Rab9 promoter-luciferase reporter, luminescence, 24 h. Potency, µM (doses to about 9.22 µM), without a hit: at the highest dose activation, negative = inhibition, usual class: activators. actives 2.8% (n = 320,000). AID 485297; also: % of control where 0% means no effect; nearly all actives have a fitted effect of over 60% in size
#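 Using Huh7 cells stably transfected with Rab9 promoter–luciferase, compounds were incubated 24 h at 37 °C, 5% CO2; luciferase luminescence was read 10 min after reagent addition.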
# An asterisk follows results filed as active; ? = inconclusive; . = not tested or not shown; [ ] = dose if it differs, or a comment. Calls follow the shape of the dose curve; as a rule, active = well fitted curve in the direction sought with a large enough effect; inconclusive = small, poorly fitted or top-dose-only effect, or another doubt; inactive = no such curve, though single readings can be large; an effect the other way counts as inactive or inconclusive. Potency is read from the fitted curve at half-maximal effect.
SMILES,KinaseGlo FLuc,FLuc modulator,NPC1 promoter act,SMN2 splice enh,ELG1 genotoxic,Rab9 promoter act
COC(=O)c1sc(-c2ccccc2)cc1NC(=O)C1CC1,1.4%,?,4.9%,-10.7%,-8.9%,3.1%
O=C(N/N=C/c1ccc(F)cc1)c1cccc(NC(=O)c2ccc(F)cc2)c1,.,8.49µM*,22.6%,.,-9.6%,?
CC(C)c1ccc(-c2noc(SCC(=O)N3CCCCC3)n2)cc1,.,2.39µM*,.,.,.,.
CCn1c(C)c(C)c2cc(C(=O)NC3CCCCCC3)ccc21,.,12µM*,15.7%,.,8.5%,?
COc1ccc(N2CCN(S(=O)(=O)c3ccc(CC(C)C)cc3)CC2)cc1,.,-3.8%,.,-5.5%,.,.
CSCC(=O)Nc1nc(-c2ccc3c(c2)OCCO3)cs1,-2.4%,10.7µM*,3.16µM*,11.2µM*,13.5%,2.82µM*
Cc1ccc2c(c1)C(=O)C(=O)N2Cc1ccc(OCCC(C)C)cc1,.,-3.4%,.,14.3%,.,.
C/C=C\C(=O)Nc1cccc(C2=NOC3(C2)C[C@H](C(N)=O)N(C(=O)/C=C/CC)C3)c1 (stereo partly specified),.,0.5%,-4.1%,.,3.9%,-1.9%
Cc1ccccc1CCNC(=O)c1ccc2c(c1)nc1n2CCOC1,.,6.01µM*,.,.,.,.
C=CCn1c(SCC(=O)Nc2cccnc2Cl)nnc1-c1ccc(C(C)(C)C)cc1,.,21.3µM*,-1.8%,.,-3.2%,2.6%
COc1ccccc1/C=N/OC(=O)c1ccc(C)cc1,-0.9%,1.9µM*,-6.6%,.,3.8%,-1.1%
Cc1cccc(NC(=O)c2ccc3ccccc3n2)c1C,-6.6%,0.849µM*,?,12.6µM*,?,?
Cc1ccc2oc(C(=O)Nc3sc4c(c3C(=O)NCc3cccnc3)CCCC4)cc(=O)c2c1,.,-0.6%,.,5.4%,.,.
CN(C)S(=O)(=O)c1ccc2c(c1)N(CC(=O)NCc1cccc(Br)c1)C(=O)CS2,.,-0.7%,.,.,.,.
Cc1cccc(C(=O)NC2CCCCCCC2)c1,.,12µM*,3.98µM*,.,?,4.47µM*
COc1ccc(Nc2ncnc3c2nc2n3CCCC2)cc1Cl,.,19µM*,.,.,.,.
CC1(C)CC(=O)c2cc(C(=O)Nc3ccc(Br)cc3)c(=O)n(-c3ccc(Cl)cc3)c2C1,.,-0.3%,.,-1.4%,.,.
COc1cc2[nH]c(=O)n(CCCC(=O)N(C)Cc3ccccc3)c(=O)c2cc1OC,.,1.9%,.,14.2%,.,.
CC(C)(C)c1ccc(C(=O)N2CCCC2)s1,.,15.1µM*,-6.9%,.,?,18.7%
COC(=O)c1cc(-c2ccc(OC)cc2)nc2nc(SC)[nH]c(=O)c12,.,5.36µM*,-5.0%,.,0.5%,-0.9%
Cc1ccc(C(=O)NC(=S)NCC(=O)c2ccccc2)cc1,-4.3%,?,14.0%,25.1%,4.8%,24.7%
Cc1cc(C(=O)Nc2ccc(C(=O)O)cc2)c(C)o1,.,?,1.2%,.,1.0%,0.1%
Cn1cc(S(=O)(=O)N2CCCCC2)cc1C(=O)N1CCN(c2ccc(F)cc2)CC1,.,-8.0%,.,.,.,.
COc1cccc(/C=C/C(=O)c2c(O)cc(C)oc2=O)c1O,-3.2%,?,-1.0%,-44.7%,?,-33.5%
CCSc1nnc(NC(=O)c2cccnc2Cl)s1,-0.8%,?,17.8%,17.8µM*,?,11.2%
SMILES,KinaseGlo FLuc,FLuc modulator,NPC1 promoter act,SMN2 splice enh,ELG1 genotoxic,Rab9 promoter act
FC(F)(F)c1cccc(N2CCN(c3nc4ccccc4n4cnnc34)CC2)c1,.,-3.6%,.,-35.7%,.,.
COc1ccc(OC)c(S(=O)(=O)N/N=C\c2ccc3c(c2)OCO3)c1,.,9.53µM*,25.6%,.,?,21.4%
O=C(COC(=O)c1cccc([N+](=O)[O-])c1)NCc1cccs1,1.4%,3.7%,0.3%,-1.5%,2.7%,4.1%
COC(=O)Cc1[nH]n(-c2nc3ccccc3s2)c(=O)c1C(C)=Nc1ccc(C)cc1,-5.5%,?,-33.9%,-93.9%,-12.2%,-43.8%
O=C(Nc1nc2c(s1)CCCC2)c1ccc(Br)s1,-4.3%,1.51µM*,2.82µM*,?,?,0.501µM*
C/C(=N/Nc1ncc(Br)cn1)c1ccc(Br)cc1,.,-26.8%,7.8%,.,1.7%,15.8%
O=C(O)c1cc(NC(=O)c2ccc(Br)cc2)cc(NC(=O)c2ccc(Br)cc2)c1,.,21.3µM*,-6.3%,.,-4.8%,14.3%
Cn1cccc1C(=O)NC(=O)COC(=O)c1ccc(O)cc1,-2.2%,-12.7%,-27.6%,-8.9%,7.4%,9.1%
COc1ccc(NC(=O)c2cc3c(-c4ccc(OC)c(OC)c4)nn(C)c3s2)cc1OC,-0.8%,10.7µM*,0.0%,3.5%,-2.0%,-1.3%
COc1ccc(-c2csc3nc(-c4ccccc4C)oc(=O)c23)cc1OC,.,-2.0%,.,7.5%,.,.
O=c1c2sc3ccccc3c2n(Cc2cccc(C(F)(F)F)c2)c(=O)n1Cc1ccco1,.,0.7%,.,-9.5%,.,.
Cc1ccc2occ(/C=C/C(=O)c3ccccc3O)c(=O)c2c1,-6.7%,?,?,7.8%,6.6%,11.7%
COc1ccc(NC(=O)c2ccc(-c3ccccc3Cl)o2)cc1,-3.0%,9.53µM*,?,17.8µM*,?,?
C/C(=N/NC(=O)c1cccc(N2CCCC2=O)c1)c1ccncc1,-5.0%,15.1µM*,?,.,?,3.16µM*
CCOc1ccc(Nc2oc(-c3ccc(COc4ccc(OC)cc4)o3)nc2C#N)cc1,.,-6.2%,.,.,.,.
COc1ccc2nc(SCc3ccccc3C)nc(C)c2c1,1.0%,?,?,22.4µM*,?,?
Cc1ccc(N=Nc2ccc3ccccc3c2O)cc1,.,0.239µM*,0.562µM*,.,?,2.51µM*
Cc1ccc2nc(-c3ccccc3N)[nH]c2c1,-29.7%,0.757µM*,1.12µM*,7.08µM*,1.16µM*,0.501µM*
CN(C)c1ccc(/C=C/c2noc(-c3ccccc3O)n2)cc1,.,0.675µM*,.,-24.4%,.,.
Cc1cc(N/N=C/c2ccccc2O)c2ccccc2n1,.,15.1µM*,3.8%,.,10.8%,-4.0%
COc1cccc(C2NC(=O)c3ccccc3O2)c1OC (stereo unspecified),-2.3%,-2.8%,-1.0%,-14.6%,0.3%,8.1%
O=C(O)c1ccc2c(c1)C(=O)N(c1cccc(-c3nc4ccccc4s3)c1)C2=O,-0.3%,2.39µM*,0.8%,.,6.0%,-6.7%
C/C(=N\Nc1ccc(C(=O)O)cc1)c1ccc(Br)cc1,.,0.19µM*,?,.,?,0.0891µM*
Clc1ccccc1-c1nc(-c2ccc(Br)o2)no1,.,1.2µM*,1.26µM*,.,4.11µM*,0.708µM*
